HP1b chromo inh: HP1-beta chromodomain-methylated histone interaction inhibition; AlphaScreen HP1-beta / biotin-H3K9me3 peptide binding; Potency, µM (doses to about 114 µM), hits mostly inhibitors; 390,000 tested, 0.56% active; note: nearly all actives have a fitted effect of over 70% in size
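HP1-beta protein (50 nM final) preincubated 30 min at room temperature with biotinylated H3(1-18)K9me3 peptide (50 nM) in PBS pH 7.4, 0.01% Tween-20, then compound added for 30 min. AlphaScreen streptavidin donor/nickel chelate acceptor beads (10 ug/mL final), 30 min dark, luminescence read.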
G9a block: blocks human histone lysine methyltransferase G9a. Potency, µM (titrated, usually from 102 µM), actives largely listed as inhibitors. 350,000 tested, 8.8% active. G9a H3K9 monomethylation, AlphaScreen, 2 h. Q96KQ7; note: nearly all actives have a fitted effect of over 75% in size
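Quantitative HTS format: methyltransferase activity on a biotin-tagged H3K9 peptide is measured by AlphaScreen, using a rabbit anti-monomethyl-H3K9 antibody with streptavidin donor and anti-IgG acceptor beads. Final levels are 20 nM enzyme, 500 nM peptide, 20 uM SAM; 2 h RT.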
PI5P4K alpha inh: PI5P4K alpha (human) kinase inhibition; PI5P4Kalpha enzyme, ADP-Glo luminescence, 60 min; active compounds read low; 330,000 tested, 1.2% active; P48426; AID 652105; max response, %; active = max response of -50% or lower; inconclusive = between -30% and -50%; inactive = -30% or higher; note: value at the top dose of about 77 µM
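Compounds were pin-transferred onto PI5P4Kalpha and substrate in HEPES pH 7.4 buffer with EGTA, CHAPS and 5% DMSO. ATP (5 microM final) started the reaction, which ran 60 minutes at room temperature before ADP-Glo detection.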
JMJD2A Tudor inh: blocks the human JMJD2A Tudor domain. O75164. AlphaScreen JMJD2A-Tudor / H3K4me3 peptide binding. Potency, µM (doses to about 114 µM), hits mostly inhibitors. 390,000 tested, 4.4% active. AID 504339; note: nearly all actives have a fitted effect of over 50% in size
BAZ2B inh: BAZ2B (human) inhibition; AlphaScreen BAZ2B-H3K14Ac peptide displacement; Potency, µM (series often up to 114 µM), hits mostly inhibitors; 360,000 tested, 4.4% active; note: nearly all actives have a fitted effect of over 60% in size
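AlphaScreen displacement: compounds (up to 110uM) incubated 30 min at room temperature with a preformed 50 nM BAZ2B/50 nM biotinylated H3K14Ac peptide complex in PBS pH 7.4 with Tween-20. Donor and acceptor beads at 10 ug/mL final added, 20 min light-protected before reading.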
L3MBTL1 block: inhibitors of human L3MBTL1; AlphaScreen L3MBTL1–H3K9me1 peptide binding; AID 485360; Potency, µM (top dose mostly 57.1 µM), most hits filed as inhibitors; 230,000 tested, 0.66% active; note: nearly all actives have a fitted effect of over 60% in size
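AlphaScreen proximity signal between nickel-chelate acceptor and streptavidin donor beads (final 10 ug/mL) reports binding of 50 nM L3MBTL1 to 75 nM biotin-H3 K9me1 peptide; complex incubated with compounds 30 min at room temperature; cefsulodin titration as control.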
A number is an active result; – = inactive; ? = inconclusive; · = not tested or not shown; [ ] = remark or other dose. Rows were chosen to be rich in hits. Some 11% of all compounds tested hit in one or more screens of this group. Unless noted, calls come from the whole dose curve; as a rule, active = well fitted inhibition curve with a large enough effect; inconclusive = small, poorly fitted or top-dose-only effect; inactive = no such curve, though single readings can be large or run the other way.

SMILES	HP1b chromo inh	G9a block	PI5P4K alpha inh	JMJD2A Tudor inh	BAZ2B inh	L3MBTL1 block
Oc1cccc2c(NC(=S)Nc3ccc(SC(F)F)cc3)cccc12	?	40µM	–	?	45µM	?
CCCCc1ccc(N=N/C(C(=O)Nc2ccc(NC(C)=O)cc2OC)=C(/C)O)cc1	–	35.5µM	–	?	?	–
Cc1ccccc1NCc1ccccc1O	–	40µM	–	?	56µM	–
Cc1cc(-c2cn3ccccc3n2)c(C)n1-c1ccccc1	?	50µM	–	56µM	?	–
COc1cccc(-c2nnc(SCC(=O)OC(C)C)n2Cc2ccco2)c1	–	39.8µM	?	–[11.4 µM]	–	–
CC[C@@]12C(=O)N(c3cccc(Cl)c3)C(=O)N1[C@H](c1ccc(Br)cc1)[C@@H]1C(=O)N(C(C)(C)C)C(=O)[C@@H]12	–	–[2.33 µM]	?	79µM	–	–
N#CC1=C(N)N(c2ccccc2C#N)C2=C(C(=O)CCC2)C1c1ccsc1 (stereo not drawn)	–	?	–	–	56.2µM	–[11.4 µM]
CCCCNc1nc(C#N)nc(Nc2ccccc2)n1	·	·	·	–	·	·
Cc1cccc(N2CCN(C(=O)Cn3cccc3)CC2)c1C	–	50µM	–	?	?	·
Cc1ncoc1C(=O)N1CCc2c([nH]c3ccccc23)C1c1ccccc1F (stereo not drawn)	–	39.8µM	–	?	50.1µM	–
Cc1nc2ccc(S(=O)(=O)N(C)CC(=O)NCc3ccc4c(c3)OCO4)cc2s1	–	–[2.33 µM]	–	–	–	–
CCn1c(C)cc(C(=O)COC(=O)c2ccccc2[N+](=O)[O-])c1C	?	·	–	44.7µM	·	–
COc1cc2c(cc1OC)/C(=C/C(=O)c1ccc(C)cc1)NCC2	–	50µM	–	?	?	·
CCn1cc(CNC(=O)CC2C(=O)NCCN2CC(c2ccccc2)c2ccccc2)cn1 (stereo not drawn)	–	·	–	–	–	–
COc1ccc(NC(=O)CCNS(=O)(=O)c2ccc3c(c2)CCCC(=O)N3)cc1	–	–	·	–	–	·
CC[C@]12CCCN3CCc4c(n(c5ccccc45)[C@](O)(C(=O)OC)C1)[C@@H]32	–	–[12.7 µM]	–	–	–	–
COCCn1c(=O)cnc2cnc(N3CCNCC3)nc21	·	–[12.7 µM]	·	·	·	·
Cc1[nH]c(-c2ccc3c(c2)OCO3)nc1C(=O)O	–	10µM	?	22µM	50µM	·
COc1ccc(N=N/C(=C\O)C(=O)c2ccco2)cc1	–	?	–	–[11.4 µM]	39.8µM	–
CCc1ccccc1N(CC)C(=O)Cn1nc(Cc2ccncc2)c2ccccc2c1=O	–	–	·	–	–	·
CCOC(=O)C1CCN(C(c2ccccc2)c2c(O)cc(C)n(Cc3ccco3)c2=O)CC1 (stereo not drawn)	–	–	·	–	–	·
CC[n+]1c(/C=C/c2ccc(N(C)C)cc2)ccc2ccccc21	?	14µM	–	?	40µM	?
Cc1noc(C)c1C(=O)N1CCC2(CC1)CN(c1cccc(-c3ccccc3)c1)C2	·	–[12.7 µM]	·	·	·	·
COc1ccccc1NC(=S)NCCc1ccc(S(N)(=O)=O)cc1	–	–	–	–	–	–
CS(=O)(=O)NCCCCCCNS(C)(=O)=O	–	50µM	–	–[11.4 µM]	–	·
SMILES	HP1b chromo inh	G9a block	PI5P4K alpha inh	JMJD2A Tudor inh	BAZ2B inh	L3MBTL1 block
COc1ccc(C2CC(=O)c3cc(-c4nc(-c5ccc(Cl)cc5)cs4)c(=O)[nH]c3C2)cc1OC (stereo not drawn)	–	–	·	–	?	·
N#CC1=C(N)Oc2n[nH]c(-c3ccncc3)c2C1c1ccsc1 (stereo not drawn)	–	?	·	–	–	–
N#C/C(=C\c1ccc(-c2ccc(C(=O)O)cc2)o1)C(=O)NCC1CCCO1 (stereo not drawn)	–	10µM	–	–	?	?
CCOc1ccc2nc(NC(=O)Cn3c(C)csc3=O)sc2c1	–	40µM	–	–	–	–
CCOC(=O)c1ccc(N2C(=O)CC(Sc3nnc(C)s3)C2=O)cc1 (stereo not drawn)	–	10µM	–	50µM	–	–
CC(C(=O)N1CCc2ccccc21)N1CCc2ccccc2C1 (stereo not drawn)	–	–	·	–	–	–
CCCC(c1nnnn1Cc1cccs1)N1CCN(C2CCCC2)CC1 (stereo not drawn)	?	?	–	56µM	?	·
CCC(=O)N1CCCc2cc(S(=O)(=O)N3CCC(C(=O)Nc4ccc(F)c(F)c4)CC3)ccc21	–	–	·	–	–	·
